Bioassay records (PubChem)
The sample as a whole holds a higher share of hits than the screen did.
IDE exosite inh = displaces the probe from the exo-site of human IDE; 6.3% of 17,000 active; purified IDE, FL-6b probe fluorescence polarization; hits give low values; z-score at 20 µM; P14735; AID 1259349;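 active means z-score of -3 or lower, meaning strong loss of probe binding signal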;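 further: His-tagged human IDE residues 42-1019 made in E. coli with 30 nM FL-6b probe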
Target sequence (P14735 42-1019 limits assumed): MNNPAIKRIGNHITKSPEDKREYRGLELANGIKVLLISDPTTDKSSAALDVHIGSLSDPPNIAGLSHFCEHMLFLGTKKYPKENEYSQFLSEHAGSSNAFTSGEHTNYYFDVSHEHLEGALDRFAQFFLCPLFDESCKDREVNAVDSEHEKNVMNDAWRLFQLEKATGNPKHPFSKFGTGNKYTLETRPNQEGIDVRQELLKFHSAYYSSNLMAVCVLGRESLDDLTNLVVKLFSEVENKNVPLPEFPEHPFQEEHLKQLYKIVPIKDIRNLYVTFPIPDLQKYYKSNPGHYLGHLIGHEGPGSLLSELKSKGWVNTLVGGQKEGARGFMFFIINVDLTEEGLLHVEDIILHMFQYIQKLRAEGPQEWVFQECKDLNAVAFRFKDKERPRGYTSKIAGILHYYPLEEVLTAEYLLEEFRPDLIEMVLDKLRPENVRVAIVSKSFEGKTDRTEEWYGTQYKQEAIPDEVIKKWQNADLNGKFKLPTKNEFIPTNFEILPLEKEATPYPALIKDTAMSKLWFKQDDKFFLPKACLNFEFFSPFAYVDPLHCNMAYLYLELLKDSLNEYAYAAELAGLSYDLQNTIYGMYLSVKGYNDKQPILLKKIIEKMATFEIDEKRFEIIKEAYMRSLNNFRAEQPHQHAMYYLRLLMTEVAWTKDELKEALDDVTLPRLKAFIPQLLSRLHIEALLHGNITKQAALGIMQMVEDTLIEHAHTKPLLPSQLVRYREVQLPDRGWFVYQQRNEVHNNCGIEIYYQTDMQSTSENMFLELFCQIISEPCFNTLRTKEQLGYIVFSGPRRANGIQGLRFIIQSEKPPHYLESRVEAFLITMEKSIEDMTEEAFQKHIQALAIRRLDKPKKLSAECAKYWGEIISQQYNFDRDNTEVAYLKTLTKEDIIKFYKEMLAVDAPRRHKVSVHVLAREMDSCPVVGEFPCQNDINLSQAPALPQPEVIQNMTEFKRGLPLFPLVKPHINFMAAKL
Large screens that a line does not name were inactive.

OC[C@H]1[C@@H](c2ccc(C#Cc3ccccc3F)cc2)[C@H]2CN(Cc3cncnc3)CCCCN21	none
COc1ccc(-c2ccc([C@@H]3[C@@H](C#N)N(C(=O)NC4CCCCC4)[C@H]3CO)cc2)cc1	none
COc1cccc(-c2ccc([C@@H]3[C@H](CO)N4CCCCN(C(=O)c5ccc6c(c5)OCO6)C[C@@H]34)cc2)c1	none
C[C@@H]1CCCCO[C@H](CN(C)S(=O)(=O)c2cn(C)cn2)[C@@H](C)CN([C@@H](C)CO)C(=O)c2cc(NC(=O)Nc3cccc4ccccc34)ccc2O1	none
CC(C)CC#Cc1ccc([C@@H]2[C@@H](CO)N3CCCCN(C(=O)Nc4ccccc4)C[C@H]23)cc1	none
COc1ccccc1-c1ccc([C@H]2[C@H](CO)N[C@@H]2C#N)cc1	IDE exosite inh -4.2
O=C(C1CCC1)N1CC(=O)N2[C@H](CO)[C@@H](c3ccc(C#Cc4cccc(F)c4)cc3)[C@@H]2C1	IDE exosite inh -4.4
COc1ccc2c3c([nH]c2c1)[C@@H](CO)N(C(C)=O)CC31CCN(C(C)=O)CC1	none
CN1C(=O)c2cc(NC(=O)NCc3ccccc3)ccc2OC[C@@H]2O[C@H](CC(=O)NCC3CCCCC3)CC[C@H]21	none
Cc1ccc(-c2ccc([C@@H]3[C@@H](CO)N4C(=O)CN(C(=O)c5ccncc5)C[C@H]34)cc2)cc1	none
CS(=O)(=O)N1CC(=O)N2[C@H](CO)[C@H](c3ccc(C#Cc4ccc(F)cc4)cc3)[C@@H]2C1	none
O=C(C1CCOCC1)N1CC(=O)N2[C@H](CO)[C@@H](c3ccc(C#Cc4cccc(F)c4)cc3)[C@@H]2C1	IDE exosite inh -10
O=C(C1CC1)N1CC2(C1)[C@@H](c1ccccc1)[C@@H](CO)N2S(=O)(=O)c1ccccc1	none
N#Cc1ccc(-c2ccc([C@@H]3[C@@H](CO)N4C(=O)CN(C(=O)C5CCC5)C[C@H]34)cc2)cc1	none
O=C(Cc1ccncc1)N1CC(=O)N2[C@H](CO)[C@H](c3ccc(C4=CCCC4)cc3)[C@@H]2C1	none
OC[C@H]1Nc2ccc(C#Cc3ccc(F)cc3)cc2[C@H]2[C@@H]1CCN2Cc1ccc2c(c1)OCO2	none
CC(C)NC(=O)N1CCCCN2[C@H](CO)[C@H](c3ccc(C#Cc4ccccc4F)cc3)[C@H]2C1	IDE exosite inh -4.5
CN(C)c1ccc2c(c1)[C@H]1C[C@@H](CC(=O)NCc3ccccn3)O[C@@H](CO)[C@H]1O2	none
Cc1cccc(-c2ccc([C@H]3[C@@H](CO)N4CCCCN(Cc5ccncc5)C[C@@H]34)cc2)c1	IDE exosite inh -5.8
COc1ccccc1-c1ccc([C@@H]2[C@@H](C#N)N(C(=O)C3CCC3)[C@H]2CO)cc1	IDE exosite inh -5.2
CC(C)NC(=O)N1CCCCN2[C@@H](CO)[C@H](c3ccc(Br)cc3)[C@@H]2C1	none
COc1ccc(-c2ccc([C@H]3[C@@H](C#N)N(C(=O)c4cccc(F)c4)[C@H]3CO)cc2)cc1	none
C[C@@H](NC(=O)C[C@H]1C=C[C@H](NS(=O)(=O)c2cccc(F)c2)[C@@H](CO)O1)c1ccccc1	none
COc1ccc(-c2ccc([C@H]3[C@@H](C#N)N(C(=O)NC4CCCCC4)[C@@H]3CO)cc2)cc1	none
Cc1ccccc1-c1ccc([C@@H]2[C@H](CO)N3CCCCN(C(=O)NC4CCCC4)C[C@@H]23)cc1	IDE exosite inh -19
CC1C=NC(S(=O)(=O)N2CC[C@H]3[C@@H](CO)N(C)c4ccc(C#Cc5cccnc5)cc4[C@H]32)=N1 (some centres not stated)	none
CCC(=O)N1CCCCN2[C@H](C1)[C@H](c1ccc(C#Cc3cccnc3)cc1)[C@@H]2CO	IDE exosite inh -3.5
Cc1ccc(S(=O)(=O)N(C)C[C@@H]2OCCCC[C@H](C)Oc3ccc(NC(=O)c4ccncc4)cc3C(=O)N([C@H](C)CO)C[C@H]2C)cc1	none
N#Cc1ccc(-c2ccc([C@H]3[C@H](CO)N4C(=O)CN(C(=O)C5CCCC5)C[C@@H]34)cc2)cc1	none
COc1ccccc1-c1ccc([C@H]2[C@@H](CO)N3CCCCN(C(=O)CN4CCOCC4)C[C@@H]23)cc1	none
C[C@@H]1CCCCO[C@H](CN(C)S(=O)(=O)c2cn(C)cn2)[C@H](C)CN([C@@H](C)CO)C(=O)c2cc(NC(=O)Nc3cccc4ccccc34)ccc2O1	none
O=C(C[C@@H]1CC[C@@H](NC(=O)CC2CC2)[C@@H](CO)O1)NCC(F)(F)F	none
CO[C@@H]1CN(C)C(=O)c2cc(NS(=O)(=O)c3cn(C)cn3)ccc2OC[C@@H](C)N(Cc2cccc(C(F)(F)F)c2)C[C@H]1C	none
Cc1ccccc1-c1ccc([C@H]2[C@H]3CN(C(=O)CN4CCOCC4)CCCCN3[C@H]2CO)cc1	none
Cc1cccc(S(=O)(=O)N2C[C@H]3[C@@H](c4ccccc42)[C@H](CO)N3CC2CCCC2)c1	none
CN1C(=O)c2cc(NC(=O)Nc3ccccc3F)ccc2OC[C@H]2O[C@H](CC(=O)NCCc3ccncc3)CC[C@H]21	none
C[C@@H]1CN([C@H](C)CO)C(=O)CCCn2nncc2CO[C@H]1CN(C)Cc1ccc2c(c1)OCCN2C	none
COCC(=O)N1CCCCN2[C@@H](CO)[C@@H](c3ccc(C#Cc4ccc(OC)cc4)cc3)[C@@H]2C1	none
COc1ccc2c3c([nH]c2c1)[C@@H](CO)N(CC1CC1)CC31CCN(C(=O)Nc2cccc(F)c2)CC1	none
O=C(NC1CCCCC1)N1CC(=O)N2[C@H](CO)[C@H](c3ccc(-c4cccc(F)c4)cc3)[C@@H]2C1	none
CNC(=O)C[C@@H]1CC[C@@H]2[C@H](COC[C@@H](O)CN2Cc2ccccc2F)O1	none
